Assay outcomes (PubChem)
KinaseGlo FLuc: Counterscreen for Luciferase (Kinase-Glo TM) Inhibition | Luciferin 4-monooxygenase (Photuris pensylvanica), Q27757 | Kinase-Glo luciferase, ATP luminescence, 8 min | Potency, µM (doses to about 38.3 µM), hits mostly inhibitors | actives 0.28% (n = 200,000) | AID 1379, 2008; also: nearly all actives have a fitted effect of over 60% in size
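Substrate mix (final 50 mM imidazole pH 7.2, 50 mM KCl, 7 mM MgCl2, 10 uM ATP, 0.01% Tween 20, 0.05% BSA) plus pin-tool compound, then Kinase-Glo detection mix; 8 min ambient, luminescence read.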
FLuc counter: qHTS profiling assay for firefly luciferase inhibitor/activator using purifed enzyme and Km concentrations of substrates (counterscreen for miR-21 project); Luciferin 4-monooxygenase (Photinus pyralis), P08659; purified FLuc, Km substrates, luminescence inhibition; Potency, µM (series often up to 57.5 µM), actives largely listed as inhibitors; actives 6.9% (n = 360,000); AID 588342, 2011; also: nearly all actives have a fitted effect of over 55% in size
Target sequence (P08659 whole entry, looked up): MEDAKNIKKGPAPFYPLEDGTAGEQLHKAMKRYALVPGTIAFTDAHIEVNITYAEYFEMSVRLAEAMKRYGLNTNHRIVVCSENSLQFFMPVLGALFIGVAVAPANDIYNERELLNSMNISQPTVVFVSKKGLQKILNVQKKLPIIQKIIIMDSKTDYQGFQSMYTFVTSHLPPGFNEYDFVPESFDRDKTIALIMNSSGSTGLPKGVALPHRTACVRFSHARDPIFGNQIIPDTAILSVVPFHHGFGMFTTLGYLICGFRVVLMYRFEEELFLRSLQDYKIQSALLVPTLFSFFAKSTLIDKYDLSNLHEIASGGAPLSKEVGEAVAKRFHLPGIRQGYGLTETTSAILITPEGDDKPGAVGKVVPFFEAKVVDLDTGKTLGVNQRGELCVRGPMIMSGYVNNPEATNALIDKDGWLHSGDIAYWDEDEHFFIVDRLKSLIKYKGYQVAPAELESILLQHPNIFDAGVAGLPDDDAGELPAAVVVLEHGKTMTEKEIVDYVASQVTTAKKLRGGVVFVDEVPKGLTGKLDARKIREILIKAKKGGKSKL
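Biochemical qHTS of compounds, final roughly 60 µM downward over six points, against 10 nM purified firefly luciferase using Km concentrations of substrates (10 uM D-luciferin, 10 uM ATP) in Tris acetate pH 7.5 buffer; luminescence output.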
SMN2 splice up: qHTS Assay for Enhancers of SMN2 Splice Variant Expression. HEK293 SMN2-luciferase splicing reporter, luminescence, 30-36 h. AID 1458, 2008. actives 2.8% (n = 210,000). Potency, µM (titrated, usually from 46.1 µM), hits mostly activators; also: nearly all actives have a fitted effect of over 55% in size
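HEK293 cells carry an SMN2 minigene-luciferase reporter in which exon 7 inclusion puts luciferase in frame. Cells were seeded at 2000 cells/well, attached for 10-12 hours, then exposed to compounds for 30-36 hours at 37C before ONE-Glo luminescence.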
NPC1 promoter act: qHTS Assay for NPC1 Promoter Activators | Huh7 NPC1 promoter luciferase reporter, 24 h | Potency, µM (series often up to 9.22 µM), usual class: activators | actives 2.4% (n = 320,000); also: nearly all actives have a fitted effect of over 60% in size
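Huh7 cells stably carrying NPC1 promoter–luciferase, plated in Opti-MEM with 10% FBS for 2 h, were exposed to compound in DMSO for 24 h at 37 °C; luciferase reagent was added for 10 min and luminescence read.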
Rab9 prom act: qHTS Assay for Rab9 Promoter Activators. Huh7 Rab9 promoter-luciferase reporter, luminescence, 24 h. Potency, µM (highest dose often 9.22 µM), hits mostly activators. actives 2.8% (n = 320,000); also: nearly all actives have a fitted effect of over 60% in size
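Stable Rab9-luc Huh7, 1500 cells/well, 2 h settle; cmpd in DMSO, 24 h, 37 °C/5% CO2; luciferase reagent 10 min RT; luminescence.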
ELG1 genotoxic: qHTS screen for small molecules that induce genotoxicity in human embryonic kidney (HEK293T) cells expressing luciferase-tagged ELG1 | Potency, µM (titrated, usually from 46 µM), most hits filed as activators | HEK293T ELG1-luciferase reporter, luminescence, 16 h | AID 504466, 2011 | actives 1.3% (n = 330,000); also: nearly all actives have a fitted effect of over 60% in size
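16 hr compound incubation (37 °C, 5% CO2) of HEK293T cells carrying luciferase-tagged ELG1; luciferase then measured by ONE-Glo luminescence after 30 min at RT.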
Hits are given with their value; n = inactive; u = inconclusive; x = not tested or not shown; [ ] = dose if it differs, or a comment. Sampled rows, rich in hits. Any-hit rate of the full collection: about 7.5%. Calls follow the shape of the dose curve; as a rule, active = well fitted curve in the direction sought with a large enough effect; inconclusive = small, poorly fitted or top-dose-only effect, or another doubt; inactive = no such curve, though single readings can be large; an effect the other way counts as inactive or inconclusive.

SMILES	KinaseGlo FLuc	FLuc counter	SMN2 splice up	NPC1 promoter act	Rab9 prom act	ELG1 genotoxic
O=C(CSc1nc2ccccc2c(=O)n1CC1CCCO1)Nc1ccc(F)cc1 (stereo unspecified)	x	n	x	n	n	n
CC(=O)N(c1nnc(-c2cccc(C)c2)s1)C1CCCC1	x	24µM	x	u	u	n
O=C(Nc1nc2c(s1)COc1ccccc1-2)c1cccs1	n	13µM	n	n	n	n
CN(CC(=O)Nc1cccc(F)c1)C(=O)c1ccccc1Sc1ccccc1C#N	x	n	x	n	n	n
CC(C)(C)n1ncc2c(=O)n(CC(=O)NC3CCCCC3)cnc21	n	u	n	u	u	u
Nc1nc(-c2ccc3c(c2)NC(=O)CO3)cs1	n	n	n	n	n	u
CSc1ccccc1-c1nc(-c2ccncc2)no1	x	u	x	3.5µM	u	u
COc1ccccc1CNC(=O)Cc1csc2nc(-c3ccc(Cl)cc3)cn12	x	n	x	x	x	x
CSc1ccc(CCNC(=O)c2ccc3c(c2)nc2n3CCC(C)C2)cc1 (stereo unspecified)	x	n	x	x	x	x
Cc1cccc(Nc2nnc(SCC(=O)NCc3cccs3)s2)c1	n	11µM	n	n	n	n
O=C1c2ccccc2C(=O)C1c1ccc(Br)cc1	x	6.01µM	x	u	n[1.84 µM]	u
O=C(Cc1ccccc1)N/N=C/c1ccc(OCC(=O)Nc2ccccc2)cc1	n	n	n	n	n	n
Cc1nn2c(-c3ccccc3)nnc2c2ccccc12	n	19µM	5.6µM	u	u	u
O=C(Cn1cnc2scc(-c3ccc(F)cc3)c2c1=O)NCC(c1ccco1)N1CCCC1 (stereo unspecified)	x	n	x	n	n	n
COc1ccc(CCNC(=O)CSc2nc3sc(C(=O)O)c(C)c3c(=O)[nH]2)cc1OC	x	n	x	n	n	n
Cc1ccc(-c2nnc(Nc3ccc(O)cc3)c3ccccc23)cc1S(=O)(=O)NC(C)(C)CO	x	19µM	n	x	x	x
CCn1c(CNC(C)=O)nnc1SCC(=O)c1ccc(Br)cc1	n	n	u	n	n	n
CN1CCN(CCc2ccc(Cl)c(Cl)c2)CC1	n	x	n	x	x	x
O=C(NC(=S)NCc1cccnc1)c1cc2ccccc2o1	n	u	n	n	n	n
O=C(COCc1cc(-c2ccc3c(c2)OCO3)on1)Nc1cccnc1	x	21µM	x	n	n	n
COc1ccc(-c2cc3nc(C)c(CCC(=O)N4CCN(c5ccccc5)CC4)c(C)n3n2)c(OC)c1	x	n	n	x	x	x
CCOc1ccccc1C(=O)Nc1cccc2ccc(C)nc12	x	n	x	x	x	x
O=C1CCCCCN1Cc1nnc(SCc2nc3ccccc3s2)n1-c1ccccn1	n	7.6µM	n	n	u	u
Clc1ccc(-c2cn3c(n2)SCC3)cc1	n	19µM	11µM	1.8µM	1.4µM	n
COc1cc(/C=N/NC(=O)CNC(=O)c2ccc3c(c2)OCCO3)ccc1O	n	n	n	n	n	n
SMILES	KinaseGlo FLuc	FLuc counter	SMN2 splice up	NPC1 promoter act	Rab9 prom act	ELG1 genotoxic
CC(C)COc1ccc(C(=O)Nc2cccc(-c3nc4ccccc4[nH]3)c2)cc1	x	u	n	x	x	x
N/C(=N\OC(=O)c1ccco1)c1ccc(Cl)cc1	n	24µM	x	u	u	7.3µM
CCn1c(CN2CCC(C)CC2)nc2cc(NC(=O)c3cccc([N+](=O)[O-])c3)ccc21	x	n	x	x	x	x
CCOc1ccc(C(=O)Nc2ccc3nc(SCC(=O)N4CCc5ccccc54)sc3c2)cc1	x	n	x	x	x	x
Cc1cc(C(=O)N2CCCC(Nc3ccc(F)cc3)C2)c(C)o1 (stereo unspecified)	x	n	x	n	n	n
O=C(O)CCSCC(=O)c1ccc2c(c1)OCCO2	n	11µM	u	n	n	n
CCCOc1ccc(C(=O)Nc2ccc(N(C)C)cc2)cc1	n	0.76µM	n	n	u	5.6µM
O=C(C=C=Nc1ccccc1)C(=O)N=C=Cc1ccccc1	x	4.8µM	x	n	n	u
Cc1cccc2nc(CSc3ccc(Cl)cc3)cn12	n	9.5µM	11µM	3.2µM	2.2µM	u
COc1ccccc1CN1CC[C@@]2(CCCN(C(=O)c3cc(C(F)(F)F)cc(C(F)(F)F)c3)C2)C1	n	x	n	x	x	x
COc1ccccc1Cc1nc2ccccc2nc1SCC(=O)Nc1ccc2c(c1)OCO2	x	n	x	x	x	x
COc1ccc(/C=C/C(=O)Oc2cccc(/C=N/NC(=O)COc3c(C)cccc3C)c2)cc1	n	n	u	1.6µM	2.8µM	u
COc1cc(/C=C2\C(=O)ON=C2c2ccccc2)cc(Cl)c1O	n	19µM	n	n	n	n
N#CCCCSc1ncccc1-c1nc2ccccc2[nH]1	n	u	n	u	u	n
CCCSc1ncnc2c1oc1ccccc12	n	15µM	n	n	n	n
Cc1c(NCc2cc(Cl)cc(Cl)c2O)c(=O)n(-c2ccccc2)n1C	n	n	n	n	n	n
COc1cccc2cc(-c3nc(-c4ccccc4F)no3)c(=O)oc12	x	0.17µM	x	x	x	x
COCCn1c(SCC(=O)c2ccc(C)cc2)nc2cc(C(=O)NC3CCCC3)ccc2c1=O	x	n	x	x	x	x
CCC(=O)N1CCN(c2ccc(NC(=O)c3ccc([N+](=O)[O-])o3)cc2)CC1	n	n	n	n	n	n
COc1cccc([C@@H]2Oc3ccc(OC)cc3C(=O)[C@H]2OC(=O)N[C@H]2CCCc3ccccc32)c1	n	x	n	x	x	x
O=C(c1noc2c1CCCCC2)N1CCN(c2cccc(C(F)(F)F)c2)CC1	x	n	x	x	x	x
Cc1ccc2cccc(OCC(=O)Nc3ccc4c(c3)OCO4)c2n1	n	n	n	n	n	n
Cc1occc1C(=O)N=Nc1c(O)n(C)c2ccccc12	n	1.69µM	2.82µM	u	u	u
Cc1ccc(Nc2nnc(-c3ccc4c(c3)OCO4)o2)c(C)c1	n[7.66 µM]	8.5µM	n[9.22 µM]	u	u	u
Cc1cc(C)nc(Nc2nc3ccccc3s2)n1	n	u	3.16µM	u	u	u
SMILES	KinaseGlo FLuc	FLuc counter	SMN2 splice up	NPC1 promoter act	Rab9 prom act	ELG1 genotoxic
CC1(C)Cc2c(sc(NC(=O)c3ccco3)c2C(=O)O)CO1	n	6.7µM	u	u	u	u
CCOc1ccc(-c2nnc(NC3=NCCCCC3)o2)cc1	n	4.8µM	13µM	u	1.6µM	2.3µM
Cc1cc(C)c(Cn2c3ccccc3c3cnn(CC(=O)NCCCc4ccccc4)c(=O)c32)c(C)c1	x	n	n	x	x	x
C/C(=N/NC(=O)c1ccncc1)c1ccc(NC(=O)c2ccccc2)cc1	x	21µM	x	n	n	n
CCc1ccc(C(=O)NC2CCCCC2)s1	n	12µM	13µM	2.5µM	2.2µM	n
CCCN(CC(=O)Nc1ccccc1C)C(=O)CCCNC(=O)c1ccc(Cl)cc1	x	n	x	n	n	n
CN1CCN(C(=O)COCc2cc(-c3ccc4c(c3)OCO4)on2)CC1	x	n	x	n	n	n
